An excerpt weighted towards active compounds, which were near 2.4% of everything screened.
Cruzain Triton = cruzain (T. cruzi) inhibition with detergent; AID 1478; purified cruzain, Z-FR-AMC fluorescence, 0.01% Triton; 200,000 compounds, 0.43% hits; Potency, µM, for inactives: max response, negative = inhibition, actives largely listed as inhibitors; P25779;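 note: plate controls were neutral wells for no effect and buffer without enzyme for full effect; nearly all actives have a fitted effect of over 40% in size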
Target sequence (P25779 123-467 limits assumed): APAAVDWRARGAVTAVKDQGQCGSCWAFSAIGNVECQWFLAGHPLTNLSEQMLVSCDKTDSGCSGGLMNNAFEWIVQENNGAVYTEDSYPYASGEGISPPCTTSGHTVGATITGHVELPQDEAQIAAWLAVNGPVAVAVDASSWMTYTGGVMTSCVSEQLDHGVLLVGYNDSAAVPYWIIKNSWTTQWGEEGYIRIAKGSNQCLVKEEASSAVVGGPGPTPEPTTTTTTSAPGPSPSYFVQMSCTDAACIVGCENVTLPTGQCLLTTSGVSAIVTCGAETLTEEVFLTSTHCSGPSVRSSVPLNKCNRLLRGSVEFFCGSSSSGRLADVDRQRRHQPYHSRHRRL
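Steps: dispense cruzain (1.5 nM final) in acetate buffer pH 5.5 with DTT and 0.01% Triton X-100; pin-transfer compounds; incubate 15 min RT; add Z-FR-AMC (2 uM final); read fluorescence every 30 s, using the 60 s intensity change.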
Cruzain noTriton = blocks cruzain activity in detergent-free assay; 200,000 compounds, 2.3% hits; purified cruzain, Z-FR-AMC fluorescence, no detergent; Potency, µM, without a hit: max response, negative = inhibition, actives largely listed as inhibitors; P25779;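 note: plate controls were enzyme without inhibitor for no effect and buffer without enzyme for full effect; nearly all actives have a fitted effect of over 40% in size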
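Purified cruzain at 1.5 nM, pre-incubated 15 min with compound at room temperature in 100 mM sodium acetate pH 5.5, 5 mM DTT, 0.00005% Triton X-100. Reaction started with 2 uM Z-FR-AMC; AMC fluorescence increase over 60 s gives rate.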
Starred values were filed as active, the others as inactive; ? = inconclusive. Calls come from the whole dose curve; as a rule, active = well fitted curve in the direction sought with a large enough effect; inconclusive = small, poorly fitted or top-dose-only effect, or another doubt; inactive = no such curve, though single readings can be large; an effect the other way counts as inactive or inconclusive. Potency is the fitted concentration of half-maximal effect.

SMILES | Cruzain Triton | Cruzain noTriton
O=C1c2[nH]nc(-c3ccccc3O)c2C(c2cccc(Br)c2)N1Cc1ccncc1 (stereo not drawn) | 0% | 0%
COc1cccc(NC(=O)Cn2c(=O)n(Cc3ccc(C(=O)NCc4ccc(C)cc4)cc3)c(=O)c3ccccc32)c1 | -1% | 13µM*
CCOc1ccc(CCNC(=O)c2sc3ncccc3c2-n2cccc2)cc1OCC | -6% | ?
CCOC(=O)c1ccc(NC(=O)CSc2cn(CC(=O)N3CCCC3)c3ccccc23)cc1 | -6% | 22%
COc1cc(/C=N/NC(=O)C(=O)/C=C2\NC3(CCCC3)Cc3ccccc32)ccc1O | -8% | -2%
O=C(NCc1noc2ccccc12)N1CCN(c2ccccc2)CC1 | 0% | 14%
CSc1cccc(N2C(=O)N(CC(=O)NCc3ccccc3Cl)c3ccccc3S2(=O)=O)c1 | 1% | -16%
O=C(COC(=O)CNC(=O)c1ccccc1)Nc1ccc(Cl)cc1C(F)(F)F | 16µM* | 13µM*
Nc1c(C(=O)Nc2ccc(C(F)(F)F)cc2)sc2nc(-c3cccs3)ccc12 | -9% | ?
CCCOC(=O)c1ccc(-c2ccc(C=O)o2)cc1 | -10% | -6%
OC(CNCC1CCCO1)Cn1c2ccc(Cl)cc2c2cc(Cl)ccc21 (stereo not drawn) | -4% | ?
CCn1c(NCc2cccc(Cl)c2)nc2ccccc21 | -2% | -10%
Cc1ccc(NC(=O)Cn2c(-c3nonc3N)nc3ccccc32)cc1Cl | 0% | 7.9µM*
O=C(CCC1CCCC1)N1CCc2c([nH]c3ccccc23)C1c1ccc(Cl)cc1 (stereo not drawn) | 4% | 7.9µM*
Cc1ccc(C(=O)Nc2ccc(N3CCOCC3)cc2)cc1 | 7% | 4%
Cc1ccc(S(=O)(=O)c2c(Nc3ccccc3)sc(C(=O)c3ccc4c(c3)OCO4)c2N)cc1 | -4% | 7.9µM*
COCCCN1CCc2nc(SCC(=O)Nc3ccc(C)c(Cl)c3)[nH]c(=O)c2C1 | -2% | 1%
COC(=O)C(C)NC(=O)C(C)NC(=O)OCc1ccccc1 (stereo not drawn) | 0% | -3%
Cc1ccc([N+](=O)[O-])cc1/C=N/Nc1nnnn1-c1ccccc1 | 1% | -10%
Cc1cc(C=O)c(C)n1-c1ccc(Oc2ccc([N+](=O)[O-])cn2)cc1 | -4% | -10%
Cc1ccc2c(c1)c(=O)c(C(=O)c1ccc3c(c1)OCO3)cn2Cc1ccc(Cl)cc1 | -1% | ?
CCc1ccc(/C=C2/SC(=S)N(CC(=O)Nc3nc4ccccc4s3)C2=O)cc1 | -8% | 3.2µM*
Cc1ccc(Cc2cnc(NC(=O)/C(C#N)=C/c3ccc(-c4ccccc4[N+](=O)[O-])o3)s2)cc1 | -1% | 10µM*
C=CCOC(=O)NC(c1ccc(F)c(F)c1)C(C(=O)CCl)C(=O)OC (stereo not drawn) | -21% | -5%
COc1cc2oc(=O)cc(-c3cccc(-c4ccc(C(C)=O)cc4)c3)c2c(OC)c1OC | 2% | 19%
SMILES | Cruzain Triton | Cruzain noTriton
O=C1CC(N2CCN(c3ccccc3Cl)CC2)C(=O)N1c1ccccc1 (stereo not drawn) | 0% | 10%
CCOc1ccc(Br)cc1S(=O)(=O)Nc1ccc(C(=O)Nc2ccccc2OC)cc1 | -5% | 16µM*
CCN(CC)CCOc1ncnc2c1oc1ccccc12 | -1% | -1%
COc1ccc(-c2cn3c(n2)sc2cc(C(=O)N4CCCCC4)ccc23)cc1 | 0% | 2%
CCN(CCCNC(=O)c1cc2cc3ccc(OC)cc3nc2s1)c1ccccc1 | 20µM* | 32µM*
CCc1ccc(-c2csc(NC(=O)COC(=O)CCc3nc4ccccc4s3)n2)cc1 | -3% | 13µM*
O=C(N/N=C/C=C/c1ccccc1)c1cc2c(ccc3ccccc32)o1 | ? | 10µM*
Cc1cc(C)cc(NC(=O)C2CCN(S(=O)(=O)c3cccc(-c4noc(C)n4)c3)CC2)c1 | 1% | 6%
COc1cc(OC)c2c(-c3cccc(-c4ccc(N(C)C)cc4)c3)cc(=O)oc2c1 | 3% | 32µM*
CCOC(=O)Cn1c(CN2CCN(c3ccc(OC)cc3)CC2)nc2c1c(=O)[nH]c(=O)n2C | 0% | 12%
O=c1c(CCc2ccccc2)nc2cncnc2n1Cc1ccccc1Cl | -5% | 3.2µM*
COc1ccc(-c2csc(N3C(=O)C4C5c6ccccc6C(c6ccccc65)C4C3=O)n2)cc1 (stereo not drawn) | 0% | 16µM*
CCC(SC1=N/C(=C/c2ccccc2)C(=O)N1c1ccccc1)C(=O)Nc1cc(C)on1 (stereo not drawn) | -1% | 32µM*
CCCCc1cc(=O)oc2cc(C)c3c(C)coc3c12 | -7% | -4%
COc1ccc(/C=C(/CC(=O)Nc2ccccc2)c2nc3ccccc3s2)cc1 | -7% | ?
O=C(c1ccc2c(c1)N(Cc1ccccc1F)C(=O)c1ccccc1S2(=O)=O)N1CCc2ccccc21 | 0% | 3%
Fc1cccc(/C=N/NC(=S)Nc2ccccc2Cl)c1 | -7% | ?
Cc1ccc(CCNC(=O)c2c[nH]c3ccc(S(=O)(=O)Nc4cccc(C(F)(F)F)c4)cc3c2=O)cc1 | -2% | -1%
CCNc1ncc2nc(-c3ccccc3)c(=O)n(Cc3ccc(F)cc3)c2n1 | -7% | 8%
